According to PubChem BioAssay:
Calls of active or inactive are those of the source.

Experiments:
[1] = small molecules captured by biotinylated probe aFSTL3 – biochemical, small-molecule microarray, fluorescence 635/667, stem cell growth factor project, primary screen (AID 1064); conditions: higher = more signal;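 also: measures binding of the biotinylated anti-FSTL3 antibody to printed compounds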
[2] = binders from COS7 lysate, DM2A8 probe, primary screen, torsin A project, cell lysate, small-molecule microarray, fluorescence 635/667 (AID 1065); conditions: higher = more signal, COS7 lysate expressing mutant human TOR1A
[3] = small molecules captured by biotinylated probe aFGF2 – biochemical, small-molecule microarray, fluorescence 635/667, stem cell growth factor project, primary screen (AID 1067); conditions: higher = more signal;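 also: measures binding of biotinylated aFGF2 protein to printed compounds on slides; z-score merges feature fluorescence and signal-to-noise across triplicate slides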
[4] = small molecules captured by biotinylated probe aFGF10 – biochemical, small-molecule microarray, fluorescence 635/667, stem cell growth factor project, primary screen (AID 1071); conditions: higher = more signal;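 also: score merges 667 nm spot intensity and signal to noise from triplicate slides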
[5] = molecular target: Neurogenic locus notch homolog protein 2 (Homo sapiens) (UniProt Q04721); test: small molecules binding Notch2 protein – biochemical, small-molecule microarray, 635 nm fluorescence, stem cell growth factors, primary screen (AID 1073); conditions: higher = more signal
[6] = molecular target: Pro-neuregulin-1, membrane-bound isoform (Homo sapiens) (UniProt Q02297); test: small molecules binding neuregulin-1 protein – biochemical, small-molecule microarray, fluorescence 635/667, psychiatric disease protein project, primary screen (AID 1075); conditions: NRG1 binding, 635 nm fluorescence, higher = more signal;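 also: score combines 667 nm spot fluorescence with signal to noise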
[7] = tested on: Neuregulin-1 EGF-like domain; test: small molecules binding NRG1 EGF domain – biochemical, small-molecule microarray, 635 nm fluorescence, primary screen (AID 1081); conditions: higher = more signal;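 also: binding of the protein to compounds printed on small-molecule microarray slides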
[8] = FRG1 expression reporter modulators in myotubes – cell-based, C2C12 myotubes, firefly/Renilla luciferase, luminescence, FRG1 inhibition for FSHD, primary screen (AID 1084); conditions: FRG1 promoter luciferase, higher = more signal, called active from +8 up or from −8 down
[9] = small molecules captured by biotinylated probe aFST – biochemical, small-molecule microarray, fluorescence 635/667, stem cell growth factor project, primary screen (AID 1086); conditions: higher = more signal;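 also: score merges 667 nm fluorescence with signal-to-noise of each printed compound spot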
[10] = binders of probe aHhip on microarray, primary screen, stem cell growth factor project, biochemical, small-molecule microarray, fluorescence 635/667 (AID 1087); conditions: higher = more signal;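 also: score merges spot fluorescence at 667nm with spot signal to noise ratio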
[11] = tested on: PRMT1 (protein arginine N-methyltransferase 1); test: small molecules binding arginine methyltransferase PRMT1 – biochemical, small-molecule microarray, 635 nm fluorescence, primary screen (AID 1088); conditions: higher = more signal;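 also: binding of Prmt1 protein to compounds spotted on small-molecule microarray slides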
[12] = growth effects on S. cerevisiae YJM789 – YJM789 clinical isolate, OD600, 24 h, basal, primary screen (AID 1089); conditions: higher = more signal, called active from +8 up or from −8 down;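 also: growth of clinical yeast isolate S. cerevisiae YJM 789 seeded 1000 cells per well; test concentration not given here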
[13] = S. pombe growth modifiers, basal conditions – strain 972, OD600, 24 h, no modulator, primary screen (AID 1090);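 also: basal condition with compound alone and no growth modifier present; test concentration not given here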; conditions: S. pombe 972 growth, higher = more signal, called active from +8 up or from −8 down
[14] = budding yeast growth modifiers under rapamycin – strain BY4716, OD600, 96 h, primary screen (AID 1091); also: test concentration not given here; conditions: S. cerevisiae BY4716 + rapamycin, higher = more signal, called active from +8 up or from −8 down
[15] = molecular target: Torsin-1A-interacting protein 2 (Homo sapiens) (UniProt Q8NFQ8); test: small molecules binding lysate-expressed LULL1 – cell lysate, human LULL1 lysate, 635/667 nm fluorescence, primary screen (AID 1092); conditions: small-molecule microarray, hLULL1 lysate binding, 635 nm fluorescence; higher = more signal;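 also: probe is lysate of COS7 cells overexpressing human LULL1; score merges per-feature 667 nm fluorescence with signal-to-noise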
[16] = optical density change of DRC41 E. coli – strain DRC41, OD650, 24 h, E. coli filamentation project, primary screen (AID 1093);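 also: MC1000 strain lacking acrAB efflux and sulA so SOS filamentation is blocked; test concentration not given here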; conditions: E. coli DRC41 growth, higher = more signal, called active from +8 up or from −8 down
[17] = probe aLefty2 binding to arrayed compounds – biochemical, biotinylated probe, 635/667 nm fluorescence, primary screen (AID 1094); conditions: small-molecule microarray, higher = more signal;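 also: score merges spot fluorescence near 667 nm with spot signal-to-noise ratio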
[18] = tested on: Noggin (protein binding on small-molecule microarray); test: small molecules binding Noggin protein – biochemical, 635/667 nm fluorescence, primary screen (AID 1095); conditions: 635 nm fluorescence, higher = more signal;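 also: score merges 667 nm feature fluorescence with signal to noise over triplicate slides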
[19] = molecular target: Neurogenic locus notch homolog protein 3 (Homo sapiens) (UniProt Q9UM47); test: small molecules binding NOTCH3 protein – biochemical, 635/667 nm fluorescence, primary screen (AID 1096); conditions: small-molecule microarray, 635 nm fluorescence, higher = more signal
[20] = probe aEGFR binding to arrayed compounds – biochemical, biotinylated probe, 635/667 nm fluorescence, primary screen (AID 1097); conditions: small-molecule microarray, higher = more signal;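 also: probe is a biotinylated anti-EGFR antibody binding compounds printed on slides; score combines fluorescence near 667 nm and signal to noise of each spot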

Pro-neuregulin-1, membrane-bound isoform (Homo sapiens), sequence (Q02297 whole entry, looked up, the tested form may be a part, canonical isoform): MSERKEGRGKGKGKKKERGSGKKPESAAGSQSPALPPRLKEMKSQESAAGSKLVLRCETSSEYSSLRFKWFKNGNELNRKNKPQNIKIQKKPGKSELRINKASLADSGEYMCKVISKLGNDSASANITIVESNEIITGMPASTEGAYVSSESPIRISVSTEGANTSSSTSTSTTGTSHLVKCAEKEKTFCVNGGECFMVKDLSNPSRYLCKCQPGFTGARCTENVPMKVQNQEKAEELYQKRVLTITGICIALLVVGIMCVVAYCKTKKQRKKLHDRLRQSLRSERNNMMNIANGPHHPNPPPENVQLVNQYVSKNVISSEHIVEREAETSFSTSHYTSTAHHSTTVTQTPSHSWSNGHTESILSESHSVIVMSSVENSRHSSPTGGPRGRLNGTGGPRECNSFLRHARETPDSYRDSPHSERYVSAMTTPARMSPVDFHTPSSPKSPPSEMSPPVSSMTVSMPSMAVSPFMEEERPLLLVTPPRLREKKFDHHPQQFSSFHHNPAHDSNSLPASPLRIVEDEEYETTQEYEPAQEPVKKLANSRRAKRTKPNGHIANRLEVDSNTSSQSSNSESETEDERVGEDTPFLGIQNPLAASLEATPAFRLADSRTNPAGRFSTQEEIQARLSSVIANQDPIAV
Neurogenic locus notch homolog protein 3 (Homo sapiens), sequence (Q9UM47 whole entry, looked up): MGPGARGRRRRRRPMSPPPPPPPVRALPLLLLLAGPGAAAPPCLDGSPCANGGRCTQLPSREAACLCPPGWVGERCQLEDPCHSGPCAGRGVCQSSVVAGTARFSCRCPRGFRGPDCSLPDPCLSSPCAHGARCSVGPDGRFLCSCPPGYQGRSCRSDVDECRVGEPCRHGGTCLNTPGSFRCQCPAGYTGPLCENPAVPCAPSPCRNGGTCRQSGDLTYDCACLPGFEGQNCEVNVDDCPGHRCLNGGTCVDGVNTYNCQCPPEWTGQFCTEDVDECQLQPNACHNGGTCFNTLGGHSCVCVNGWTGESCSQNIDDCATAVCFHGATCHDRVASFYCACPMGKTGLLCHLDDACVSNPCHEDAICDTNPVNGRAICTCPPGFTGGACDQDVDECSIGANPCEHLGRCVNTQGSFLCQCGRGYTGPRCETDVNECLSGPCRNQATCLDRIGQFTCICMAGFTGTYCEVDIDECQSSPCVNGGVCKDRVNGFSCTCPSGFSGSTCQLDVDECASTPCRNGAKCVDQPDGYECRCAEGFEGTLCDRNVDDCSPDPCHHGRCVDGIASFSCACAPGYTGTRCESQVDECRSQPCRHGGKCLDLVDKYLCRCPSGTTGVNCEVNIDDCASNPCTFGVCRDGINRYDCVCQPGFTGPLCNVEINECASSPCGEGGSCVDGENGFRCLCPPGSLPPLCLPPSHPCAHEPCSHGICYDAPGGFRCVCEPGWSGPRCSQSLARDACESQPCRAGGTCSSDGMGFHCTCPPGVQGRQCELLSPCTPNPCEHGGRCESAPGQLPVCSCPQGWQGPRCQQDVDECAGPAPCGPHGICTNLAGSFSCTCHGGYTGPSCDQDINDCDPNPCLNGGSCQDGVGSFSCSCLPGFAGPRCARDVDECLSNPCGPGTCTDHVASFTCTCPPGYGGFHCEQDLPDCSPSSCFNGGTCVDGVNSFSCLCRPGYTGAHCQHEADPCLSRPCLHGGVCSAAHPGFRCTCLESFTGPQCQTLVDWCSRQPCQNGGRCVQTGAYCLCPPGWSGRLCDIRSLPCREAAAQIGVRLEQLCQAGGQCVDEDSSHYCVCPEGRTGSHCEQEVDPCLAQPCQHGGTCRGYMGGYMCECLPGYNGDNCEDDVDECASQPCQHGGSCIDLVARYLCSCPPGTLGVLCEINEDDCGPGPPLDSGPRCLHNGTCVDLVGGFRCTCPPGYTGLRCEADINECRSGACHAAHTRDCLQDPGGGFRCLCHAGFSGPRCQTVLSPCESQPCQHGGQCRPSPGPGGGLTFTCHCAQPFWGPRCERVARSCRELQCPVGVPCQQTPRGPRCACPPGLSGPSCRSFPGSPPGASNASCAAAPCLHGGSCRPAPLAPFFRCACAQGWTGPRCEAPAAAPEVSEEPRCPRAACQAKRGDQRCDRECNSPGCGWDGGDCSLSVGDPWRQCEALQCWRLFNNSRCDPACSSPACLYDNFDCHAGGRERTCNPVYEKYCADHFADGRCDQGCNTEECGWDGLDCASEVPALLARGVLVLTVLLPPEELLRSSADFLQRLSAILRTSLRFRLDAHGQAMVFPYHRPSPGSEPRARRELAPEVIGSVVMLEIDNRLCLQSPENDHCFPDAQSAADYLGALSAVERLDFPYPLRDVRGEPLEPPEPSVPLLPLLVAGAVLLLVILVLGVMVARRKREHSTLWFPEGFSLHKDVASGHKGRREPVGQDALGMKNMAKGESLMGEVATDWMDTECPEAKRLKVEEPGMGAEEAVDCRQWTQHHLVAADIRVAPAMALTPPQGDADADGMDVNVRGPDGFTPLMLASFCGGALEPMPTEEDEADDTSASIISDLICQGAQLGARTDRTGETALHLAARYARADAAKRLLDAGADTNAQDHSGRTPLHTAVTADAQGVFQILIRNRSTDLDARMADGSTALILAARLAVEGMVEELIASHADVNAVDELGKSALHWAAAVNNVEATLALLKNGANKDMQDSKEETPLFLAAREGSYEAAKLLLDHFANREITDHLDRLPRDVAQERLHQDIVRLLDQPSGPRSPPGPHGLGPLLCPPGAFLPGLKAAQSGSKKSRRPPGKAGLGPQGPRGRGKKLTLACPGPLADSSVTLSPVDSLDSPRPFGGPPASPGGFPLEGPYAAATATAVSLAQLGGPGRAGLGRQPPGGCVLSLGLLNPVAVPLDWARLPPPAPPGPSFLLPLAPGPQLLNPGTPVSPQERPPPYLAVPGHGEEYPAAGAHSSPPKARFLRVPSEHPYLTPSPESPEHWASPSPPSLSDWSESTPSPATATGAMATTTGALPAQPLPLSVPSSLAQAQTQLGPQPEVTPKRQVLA
Torsin-1A-interacting protein 2 (Homo sapiens), sequence (Q8NFQ8 whole entry, looked up): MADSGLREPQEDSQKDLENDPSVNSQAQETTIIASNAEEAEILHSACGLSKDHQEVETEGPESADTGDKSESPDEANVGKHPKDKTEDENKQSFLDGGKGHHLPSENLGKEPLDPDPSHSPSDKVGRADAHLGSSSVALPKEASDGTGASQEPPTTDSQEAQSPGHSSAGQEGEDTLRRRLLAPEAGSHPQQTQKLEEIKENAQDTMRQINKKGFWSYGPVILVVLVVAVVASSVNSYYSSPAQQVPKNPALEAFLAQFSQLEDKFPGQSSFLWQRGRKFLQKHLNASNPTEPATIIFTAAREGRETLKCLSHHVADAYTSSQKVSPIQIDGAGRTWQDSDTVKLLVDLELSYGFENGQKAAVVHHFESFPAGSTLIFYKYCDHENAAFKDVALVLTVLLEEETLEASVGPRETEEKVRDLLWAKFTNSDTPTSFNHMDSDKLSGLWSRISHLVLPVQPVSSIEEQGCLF

With CC(C)(C)OC(=O)CC[C@]1(C(=O)O)COC(c2ccc(OCCCO)cc2)=N1 as the compound, how does the composite z-score [1] read?
Its composite z-score is 0.303.

And the composite z-score [2]?
The composite z-score was 2.38.

What about the composite z-score [3] of the same compound?
The composite z-score was -0.0279.

What about the composite z-score [4] of the same compound?
Its composite z-score is -0.011.

What about the composite z-score [5] of the same compound?
Its composite z-score is 0.541.

And the composite z-score [6]?
Its composite z-score is 1.98.

And the composite z-score [7]?
The composite z-score was 1.45.

And the z-score [8]?
Its z-score is 0.394 (inactive).

And the composite z-score [9]?
Its composite z-score is 0.556.

What about the composite z-score [10] of the same compound?
The composite z-score was -0.0296.

And the composite z-score [11]?
Its composite z-score is -1.22.

And the z-score [12]?
The z-score was 0.923 (inactive).

And the z-score [13]?
Its z-score is 0.179 (inactive).

And the z-score [14]?
Its z-score is 0.197 (inactive).

What about the composite z-score [15] of the same compound?
Its composite z-score is 1.29.

And the z-score [16]?
Its z-score is -0.079 (inactive).

What about the composite z-score [17] of the same compound?
Its composite z-score is 0.12.

What about the composite z-score [18] of the same compound?
Its composite z-score is -1.09.

What about the composite z-score [19] of the same compound?
Its composite z-score is -0.463.

What about the composite z-score [20] of the same compound?
Its composite z-score is -0.0575.

What does the source list for C=CCNC(=O)[C@@H]1[C@H]2C(=O)O[C@H](c3ccccc3)[C@H](c3ccccc3)N2[C@H](c2ccc(O)cc2)[C@@]12C(=O)Nc1ccc(C#CCCO)cc12?
composite z-score [1]: 0.0065; composite z-score [2]: -0.395; composite z-score [3]: -0.13; composite z-score [4]: 0.508; composite z-score [5]: -1.34; composite z-score [6]: 1.37; composite z-score [7]: -0.353; z-score [8]: -0.0378 (inactive); composite z-score [9]: -1.05; composite z-score [10]: -0.251; composite z-score [11]: -0.36; z-score [12]: -0.328 (inactive); z-score [13]: -0.397 (inactive); z-score [14]: -0.301 (inactive); composite z-score [15]: 2.17; z-score [16]: 2.31 (inactive); composite z-score [17]: -0.259; composite z-score [18]: -1.2; composite z-score [19]: -0.261; composite z-score [20]: -0.261

Which results are given for CCN(CC)c1ccc(N2CC=CC34O[C@@H]5/C=C\CCCOC(=O)C5[C@H]3C(=O)N(CCCCCCO)[C@@H]4C2=O)cc1 (stereo not given in full)?
composite z-score [1]: 0.272; composite z-score [2]: -0.305; composite z-score [3]: -0.119; composite z-score [4]: -0.964; composite z-score [5]: -0.946; composite z-score [6]: 1.63; composite z-score [7]: 0.709; z-score [8]: -0.489 (inactive); composite z-score [9]: -0.958; composite z-score [10]: -0.271; composite z-score [11]: 0.529; z-score [12]: -2.29 (inactive); z-score [13]: -0.737 (inactive); z-score [14]: -0.64 (inactive); composite z-score [15]: 3.35; z-score [16]: 1.27 (inactive); composite z-score [17]: -0.162; composite z-score [18]: -0.885; composite z-score [19]: -0.122; composite z-score [20]: -0.197

Which composite z-score [1] does the source give for CCCC[C@@H](O)C1=C(COc2ccccc2)Cn2c(=O)n(-c3ccccc3)c(=O)n2[C@H]1CO here?
Its composite z-score is -0.353.

What about the composite z-score [2] of the same compound?
The composite z-score was -0.0302.

What about the composite z-score [3] of the same compound?
The composite z-score was -0.118.

What about the composite z-score [4] of the same compound?
The composite z-score was 0.0467.

And the composite z-score [5]?
The composite z-score was -0.239.

What about the composite z-score [6] of the same compound?
Its composite z-score is -0.21.

And the composite z-score [7]?
Its composite z-score is -0.851.

What about the z-score [8] of the same compound?
The z-score was -1.83 (inactive).

And the composite z-score [9]?
Its composite z-score is -0.512.

And the composite z-score [10]?
Its composite z-score is 0.0274.

What about the composite z-score [11] of the same compound?
The composite z-score was 0.0063.

What about the z-score [12] of the same compound?
The z-score was -2.31 (inactive).

What about the z-score [13] of the same compound?
The z-score was -1.82 (inactive).

What about the z-score [14] of the same compound?
Its z-score is -1.17 (inactive).

And the composite z-score [15]?
The composite z-score was 0.94.

And the z-score [16]?
Its z-score is 1.87 (inactive).

What about the composite z-score [17] of the same compound?
Its composite z-score is -0.285.

And the composite z-score [18]?
The composite z-score was -0.376.

And the composite z-score [19]?
The composite z-score was -0.88.

And the composite z-score [20]?
The composite z-score was -0.229.
